Laboratory results reported in ChEMBL document CHEMBL1961873, “Compounds: GSK PKIS; Assays: Nanosyn kinase panel” (2012).

Key:
[1] = biological target: T1, 3-phosphoinositide-dependent protein kinase 1 (Homo sapiens) (UniProt O15530); conditions: at 0.1 µM;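 also: values are mean inhibition of PDK1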
T1 sequence (whole entry): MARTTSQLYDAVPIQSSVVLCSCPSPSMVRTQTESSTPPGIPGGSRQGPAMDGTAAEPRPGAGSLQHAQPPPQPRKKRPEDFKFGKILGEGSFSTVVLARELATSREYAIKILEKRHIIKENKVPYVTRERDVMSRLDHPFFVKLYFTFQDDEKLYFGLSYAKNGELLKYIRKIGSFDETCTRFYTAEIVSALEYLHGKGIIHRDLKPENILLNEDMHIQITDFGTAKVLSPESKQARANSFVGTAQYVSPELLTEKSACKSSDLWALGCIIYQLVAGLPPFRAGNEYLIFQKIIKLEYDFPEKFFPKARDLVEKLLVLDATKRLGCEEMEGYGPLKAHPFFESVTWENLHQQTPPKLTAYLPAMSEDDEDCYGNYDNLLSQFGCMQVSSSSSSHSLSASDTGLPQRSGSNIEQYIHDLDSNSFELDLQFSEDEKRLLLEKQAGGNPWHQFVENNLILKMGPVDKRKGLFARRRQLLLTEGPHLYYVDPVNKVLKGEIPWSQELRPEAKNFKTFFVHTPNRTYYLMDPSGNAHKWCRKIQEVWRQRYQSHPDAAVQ

[2] = biological target: cAMP-dependent protein kinase catalytic subunit alpha (Homo sapiens) (UniProt P17612); conditions: at 0.1 µM
[3] = biological target: cAMP-dependent protein kinase catalytic subunit alpha (Homo sapiens) (UniProt P17612); conditions: at 1 µM
[4] = biological target: Protein kinase C alpha type (Homo sapiens) (UniProt P17252); conditions: at 0.1 µM
[5] = biological target: Protein kinase C alpha type (Homo sapiens) (UniProt P17252); conditions: at 1 µM
[6] = biological target: Protein kinase C beta type (Homo sapiens) (UniProt P05771); conditions: at 0.1 µM
[7] = biological target: Protein kinase C beta type (Homo sapiens) (UniProt P05771); conditions: at 1 µM
[8] = biological target: Protein kinase C eta type (Homo sapiens) (UniProt P24723); conditions: at 0.1 µM
[9] = biological target: Protein kinase C eta type (Homo sapiens) (UniProt P24723); conditions: at 1 µM
[10] = biological target: Protein kinase C gamma type (Homo sapiens) (UniProt P05129); conditions: at 0.1 µM
[11] = biological target: Protein kinase C gamma type (Homo sapiens) (UniProt P05129); conditions: at 1 µM
[12] = biological target: T2, Protein kinase C iota type (Homo sapiens) (UniProt P41743); conditions: at 0.1 µM
T2 sequence (whole entry): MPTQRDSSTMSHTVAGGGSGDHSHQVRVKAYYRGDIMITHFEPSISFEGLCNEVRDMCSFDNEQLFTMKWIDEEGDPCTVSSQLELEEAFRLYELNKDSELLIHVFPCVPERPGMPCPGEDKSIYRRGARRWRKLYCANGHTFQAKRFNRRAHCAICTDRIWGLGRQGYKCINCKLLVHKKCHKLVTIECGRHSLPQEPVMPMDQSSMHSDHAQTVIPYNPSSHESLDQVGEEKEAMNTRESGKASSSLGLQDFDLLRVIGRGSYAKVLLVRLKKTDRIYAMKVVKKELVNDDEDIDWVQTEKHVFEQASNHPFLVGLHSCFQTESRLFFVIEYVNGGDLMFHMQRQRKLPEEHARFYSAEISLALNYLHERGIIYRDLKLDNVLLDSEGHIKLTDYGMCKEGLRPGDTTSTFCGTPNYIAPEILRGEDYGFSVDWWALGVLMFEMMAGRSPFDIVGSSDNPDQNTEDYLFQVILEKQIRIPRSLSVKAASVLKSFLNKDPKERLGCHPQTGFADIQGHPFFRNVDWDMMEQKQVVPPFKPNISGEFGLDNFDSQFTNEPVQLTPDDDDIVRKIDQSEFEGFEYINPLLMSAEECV

[13] = biological target: T2, Protein kinase C iota type (Homo sapiens); conditions: at 1 µM
[14] = biological target: Protein kinase C theta type (Homo sapiens) (UniProt Q04759); conditions: at 0.1 µM
[15] = biological target: Protein kinase C theta type (Homo sapiens) (UniProt Q04759); conditions: at 1 µM
[16] = biological target: Protein kinase C beta type (Homo sapiens) (UniProt P05771); conditions: at 0.1 µM; remark: listed apart in the source
[17] = biological target: Protein kinase C beta type (Homo sapiens) (UniProt P05771); conditions: at 1 µM; remark: listed apart in the source
[18] = biological target: T3, Serine/threonine-protein kinase D1 (Homo sapiens) (UniProt Q15139); conditions: at 0.1 µM
T3 sequence (whole entry): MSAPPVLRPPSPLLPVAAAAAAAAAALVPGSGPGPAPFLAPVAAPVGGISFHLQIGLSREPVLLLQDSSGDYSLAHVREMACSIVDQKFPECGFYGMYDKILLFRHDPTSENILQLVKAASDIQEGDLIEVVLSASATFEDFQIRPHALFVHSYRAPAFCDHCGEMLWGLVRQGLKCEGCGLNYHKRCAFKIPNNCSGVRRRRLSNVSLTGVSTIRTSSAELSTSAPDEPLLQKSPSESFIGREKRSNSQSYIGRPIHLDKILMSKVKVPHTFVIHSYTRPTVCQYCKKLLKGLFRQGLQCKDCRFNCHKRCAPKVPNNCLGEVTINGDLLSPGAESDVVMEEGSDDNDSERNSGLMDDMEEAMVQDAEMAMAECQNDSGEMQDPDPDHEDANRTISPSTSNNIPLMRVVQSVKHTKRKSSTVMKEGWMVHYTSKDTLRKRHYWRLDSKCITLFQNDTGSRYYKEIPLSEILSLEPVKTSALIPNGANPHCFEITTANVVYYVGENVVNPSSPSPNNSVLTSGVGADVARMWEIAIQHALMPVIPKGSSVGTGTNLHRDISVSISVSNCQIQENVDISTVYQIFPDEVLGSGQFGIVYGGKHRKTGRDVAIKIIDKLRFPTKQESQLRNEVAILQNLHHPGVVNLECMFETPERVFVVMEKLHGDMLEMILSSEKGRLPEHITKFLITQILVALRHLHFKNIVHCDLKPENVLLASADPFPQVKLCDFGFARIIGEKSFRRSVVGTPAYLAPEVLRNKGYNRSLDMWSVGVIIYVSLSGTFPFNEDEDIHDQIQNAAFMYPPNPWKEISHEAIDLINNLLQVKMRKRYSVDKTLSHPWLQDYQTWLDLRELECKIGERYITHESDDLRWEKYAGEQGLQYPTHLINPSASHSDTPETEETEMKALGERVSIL

[19] = biological target: T3, Serine/threonine-protein kinase D1 (Homo sapiens); conditions: at 1 µM
[20] = biological target: T4, Serine/threonine-protein kinase D2 (Homo sapiens) (UniProt Q9BZL6); conditions: at 0.1 µM;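 also: reported percent inhibition values are means, part of the GSK PKIS kinase panel screen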
T4 sequence (whole entry): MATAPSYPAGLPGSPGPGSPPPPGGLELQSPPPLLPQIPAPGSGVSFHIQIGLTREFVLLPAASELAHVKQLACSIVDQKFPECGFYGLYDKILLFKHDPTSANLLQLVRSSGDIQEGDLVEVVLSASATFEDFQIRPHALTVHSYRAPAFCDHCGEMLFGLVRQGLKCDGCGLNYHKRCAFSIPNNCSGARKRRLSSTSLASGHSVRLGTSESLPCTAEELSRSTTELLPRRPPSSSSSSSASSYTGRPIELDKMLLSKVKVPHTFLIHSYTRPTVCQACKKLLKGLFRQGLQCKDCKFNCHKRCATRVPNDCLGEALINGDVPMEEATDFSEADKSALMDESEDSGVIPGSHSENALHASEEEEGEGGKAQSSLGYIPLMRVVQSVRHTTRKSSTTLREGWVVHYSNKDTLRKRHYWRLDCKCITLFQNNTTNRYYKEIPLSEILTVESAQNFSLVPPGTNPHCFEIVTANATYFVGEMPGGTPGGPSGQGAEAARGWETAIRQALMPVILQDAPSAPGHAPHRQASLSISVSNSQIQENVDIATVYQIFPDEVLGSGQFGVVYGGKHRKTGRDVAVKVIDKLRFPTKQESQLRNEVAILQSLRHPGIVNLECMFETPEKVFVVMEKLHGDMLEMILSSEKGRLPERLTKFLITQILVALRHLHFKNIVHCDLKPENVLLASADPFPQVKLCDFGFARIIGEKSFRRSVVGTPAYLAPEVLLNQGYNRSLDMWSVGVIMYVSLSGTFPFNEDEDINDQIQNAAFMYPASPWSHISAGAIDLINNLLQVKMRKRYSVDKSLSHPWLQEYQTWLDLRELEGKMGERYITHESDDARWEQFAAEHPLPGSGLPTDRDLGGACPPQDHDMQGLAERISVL

Protein kinase C eta type (Homo sapiens), sequence (P24723 whole entry): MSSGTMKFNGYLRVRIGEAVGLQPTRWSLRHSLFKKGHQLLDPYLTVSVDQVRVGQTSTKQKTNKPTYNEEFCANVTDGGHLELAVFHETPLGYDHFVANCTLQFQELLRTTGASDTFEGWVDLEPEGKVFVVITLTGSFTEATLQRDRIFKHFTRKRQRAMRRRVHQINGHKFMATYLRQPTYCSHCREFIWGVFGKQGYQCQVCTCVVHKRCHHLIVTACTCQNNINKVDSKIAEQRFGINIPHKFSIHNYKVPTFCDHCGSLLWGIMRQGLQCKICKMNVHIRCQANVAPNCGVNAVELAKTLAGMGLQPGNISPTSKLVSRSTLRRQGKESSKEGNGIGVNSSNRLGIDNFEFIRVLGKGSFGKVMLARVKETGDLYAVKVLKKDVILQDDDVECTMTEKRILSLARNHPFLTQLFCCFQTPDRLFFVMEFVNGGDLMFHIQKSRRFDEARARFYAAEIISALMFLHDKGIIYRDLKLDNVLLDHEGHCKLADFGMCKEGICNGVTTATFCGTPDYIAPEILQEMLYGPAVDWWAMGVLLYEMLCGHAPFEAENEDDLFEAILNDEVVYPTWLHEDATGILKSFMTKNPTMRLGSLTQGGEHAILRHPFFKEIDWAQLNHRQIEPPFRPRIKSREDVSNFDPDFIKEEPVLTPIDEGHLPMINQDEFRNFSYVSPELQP
Protein kinase C theta type (Homo sapiens), sequence (Q04759 whole entry, looked up): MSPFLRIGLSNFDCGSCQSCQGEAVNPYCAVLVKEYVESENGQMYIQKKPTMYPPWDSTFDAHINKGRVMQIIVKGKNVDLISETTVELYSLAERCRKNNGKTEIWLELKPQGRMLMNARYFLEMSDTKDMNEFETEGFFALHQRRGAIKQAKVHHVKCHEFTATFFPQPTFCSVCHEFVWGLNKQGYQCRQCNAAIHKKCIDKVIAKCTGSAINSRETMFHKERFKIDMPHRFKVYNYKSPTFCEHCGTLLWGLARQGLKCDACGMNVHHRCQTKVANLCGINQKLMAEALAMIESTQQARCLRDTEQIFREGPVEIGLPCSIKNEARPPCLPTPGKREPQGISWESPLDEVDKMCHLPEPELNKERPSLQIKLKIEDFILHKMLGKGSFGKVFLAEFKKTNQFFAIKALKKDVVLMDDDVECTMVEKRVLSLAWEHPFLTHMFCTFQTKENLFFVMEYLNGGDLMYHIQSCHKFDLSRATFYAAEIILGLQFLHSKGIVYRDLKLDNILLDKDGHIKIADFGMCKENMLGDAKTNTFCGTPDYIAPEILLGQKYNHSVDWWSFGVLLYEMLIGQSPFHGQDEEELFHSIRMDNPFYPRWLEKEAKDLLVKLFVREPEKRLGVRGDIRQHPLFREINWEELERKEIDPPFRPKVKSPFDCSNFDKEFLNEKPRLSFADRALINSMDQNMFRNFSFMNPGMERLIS
Protein kinase C beta type (Homo sapiens), sequence (P05771 2-671 limits assumed): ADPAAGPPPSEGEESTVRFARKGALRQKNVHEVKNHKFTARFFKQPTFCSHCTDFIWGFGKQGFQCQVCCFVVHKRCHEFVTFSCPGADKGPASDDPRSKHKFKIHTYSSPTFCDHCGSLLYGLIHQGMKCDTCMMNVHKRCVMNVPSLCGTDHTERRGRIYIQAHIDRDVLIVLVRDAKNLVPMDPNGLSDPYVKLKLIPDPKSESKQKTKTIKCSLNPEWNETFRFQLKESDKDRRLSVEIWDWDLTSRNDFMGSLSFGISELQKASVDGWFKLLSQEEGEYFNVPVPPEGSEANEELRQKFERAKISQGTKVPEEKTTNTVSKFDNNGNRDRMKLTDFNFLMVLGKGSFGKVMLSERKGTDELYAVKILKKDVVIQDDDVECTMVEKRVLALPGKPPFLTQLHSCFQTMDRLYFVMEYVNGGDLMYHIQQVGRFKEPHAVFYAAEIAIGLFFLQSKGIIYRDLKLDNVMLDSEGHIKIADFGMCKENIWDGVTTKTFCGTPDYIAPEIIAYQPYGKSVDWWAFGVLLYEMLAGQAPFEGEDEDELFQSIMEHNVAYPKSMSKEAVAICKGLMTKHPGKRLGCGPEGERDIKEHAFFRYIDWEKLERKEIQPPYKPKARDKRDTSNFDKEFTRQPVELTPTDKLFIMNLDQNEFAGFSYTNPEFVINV

COc1cccc(-n2ncc3c(N/N=C/c4ccncc4)ncnc32)c1
inhibition [1]: 3.34%
inhibition [2]: 1.96%
inhibition [3]: 4.25%
inhibition [4]: 2.71%
inhibition [5]: 8.07%
inhibition [6]: 1.63%
inhibition [7]: 7.79%
inhibition [8]: 4.72%
inhibition [9]: 2.1%
inhibition [10]: 1.76%
inhibition [11]: 7.85%
inhibition [12]: 3.39%
inhibition [13]: 13.1%
inhibition [14]: 2.97%
inhibition [15]: 5.71%
inhibition [16]: 2.37%
inhibition [17]: 9.57%
inhibition [18]: 4.37%
inhibition [19]: 10.1%
inhibition [20]: 4.75%

COc1cccc(COc2cc(-n3cnc4ccccc43)sc2C(N)=O)c1
inhibition [1]: 12.1%
inhibition [2]: 2.47%
inhibition [3]: 0.86%
inhibition [4]: -0.54%
inhibition [5]: 0%
inhibition [6]: -0.69%
inhibition [7]: 0.94%
inhibition [8]: 0.43%
inhibition [9]: 1.12%
inhibition [10]: 1.09%
inhibition [11]: 3.94%
inhibition [12]: -0.74%
inhibition [13]: -0.85%
inhibition [14]: 1.23%
inhibition [15]: 1.18%
inhibition [16]: 0.72%
inhibition [17]: 1.77%
inhibition [18]: 0.37%
inhibition [19]: 1.82%
inhibition [20]: 1.64%

CCn1c(-c2nonc2N)nc2c(C#CCN)ncc(OCCCN)c21
inhibition [1]: 1.2%
inhibition [2]: 7.1%
inhibition [4]: 1.06%
inhibition [5]: 4.21%
inhibition [6]: 14.7%
inhibition [7]: 47.8%
inhibition [8]: 19.6%
inhibition [9]: 73.4%
inhibition [10]: 3.97%
inhibition [11]: 4.01%
inhibition [12]: 2.51%
inhibition [13]: 16.5%
inhibition [14]: 6.73%
inhibition [15]: 38.6%
inhibition [16]: 4.07%
inhibition [17]: 12%
inhibition [18]: -1.16%
inhibition [19]: -3.02%
inhibition [20]: -2.14%

CCn1c(-c2nonc2N)nc2c(C#CC(C)(C)O)ncc(OC[C@@H]3CCCN3)c21
inhibition [1]: 0.24%
inhibition [2]: 68.7%
inhibition [3]: 81.2%
inhibition [4]: 2.42%
inhibition [5]: 18.4%
inhibition [6]: 30.1%
inhibition [7]: 61.3%
inhibition [8]: 87.1%
inhibition [9]: 96.3%
inhibition [10]: 9.3%
inhibition [11]: 44.6%
inhibition [12]: 0.62%
inhibition [13]: 11.4%
inhibition [14]: 30%
inhibition [15]: 72.3%
inhibition [16]: 7.63%
inhibition [17]: 37.1%
inhibition [18]: 2.68%
inhibition [19]: 19.2%
inhibition [20]: 4.02%

COc1cc(C=NNc2ncnc3c2cnn3Cc2ccccc2)ccc1O
inhibition [1]: -3.37%
inhibition [2]: -0.54%
inhibition [3]: 5.93%
inhibition [4]: -0.63%
inhibition [5]: 3.5%
inhibition [6]: 0.36%
inhibition [7]: 3.19%
inhibition [8]: -5.63%
inhibition [9]: -0.89%
inhibition [10]: -2.68%
inhibition [11]: 2.96%
inhibition [12]: -1.06%
inhibition [13]: -0.54%
inhibition [14]: -1.05%
inhibition [15]: 1.99%
inhibition [16]: -1.09%
inhibition [17]: 1.44%
inhibition [18]: -4.01%
inhibition [19]: -1.69%
inhibition [20]: -3.31%

COc1cc2c(cc1Nc1nc(Nc3ccsc3C(N)=O)c3cc[nH]c3n1)N(C(=O)CN(C)C)CCC2
inhibition [1]: 0.7%
inhibition [2]: 4.62%
inhibition [3]: 3.81%
inhibition [4]: 1.91%
inhibition [5]: 10.2%
inhibition [6]: -0.18%
inhibition [7]: 1.94%
inhibition [8]: 1.28%
inhibition [9]: 3.46%
inhibition [12]: -0.4%
inhibition [13]: -0.5%
inhibition [14]: 4.39%
inhibition [15]: 10.2%
inhibition [16]: -1.27%
inhibition [17]: 2.49%
inhibition [18]: 3.95%
inhibition [19]: 19.8%
inhibition [20]: 12.2%

Cc1cc(-c2ccco2)cc(C)c1/C=C/c1cncc(-c2nn[nH]n2)c1
inhibition [1]: -0.25%
inhibition [2]: -2.7%
inhibition [3]: 1.88%
inhibition [4]: 0.15%
inhibition [5]: 0.97%
inhibition [6]: -0.49%
inhibition [7]: 0.6%
inhibition [8]: 1.26%
inhibition [9]: 2.42%
inhibition [10]: 0.18%
inhibition [11]: 1.85%
inhibition [12]: 0.32%
inhibition [13]: -0.83%
inhibition [14]: 0.29%
inhibition [15]: -0.04%
inhibition [16]: -0.04%
inhibition [17]: -0.06%
inhibition [18]: 0.58%
inhibition [19]: 2.09%
inhibition [20]: 0.97%
